# Bioassay records from PubChem.
# Pf Dd2 growth – blocks growth of Plasmodium falciparum Dd2 parasites; AID 1159554; hit rate 2.3% among 94,000; activity change, % at 10 µM; P. falciparum Dd2 growth, SYBR Green, 72 h; stronger effect = lower value; in the data active = activity change below about -80%; inconclusive = no clear call, values can overlap the other calls
# C diff HTS – inhibitors of Clostridium difficile growth; hit rate 0.25% among 86,000; Clostridium difficile clinical isolate growth, OD600, 24 h; stronger effect = lower value; growth activity, negative = inhibition, % at 16 µg/mL (by protocol);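 active = mean growth activity at or below -80% and every replicate also at or below -80%; inconclusive = mean at or below -80% but some replicate above -80%; inactive = mean growth activity above -80%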;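 note: 0% = DMSO wells and -100% = levofloxacin 16 µg/mL wells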
# T cruzi growth-1 – inhibitors of T. cruzi proliferation | T. cruzi beta-gal in NIH3T3, GalScreen luminescence, 90 h | inhibition, % at 8.34 µM | hit rate 5.9% among 77,000 | AID 624255;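 active = mean inhibition above about 93%, with at least 55% of replicates each passing it, limit read from the data, passing the limit was not always enough; inconclusive = only one of those two conditions holds; inactive = neither condition holds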
# T cruzi growth-2 – Trypanosoma cruzi proliferation inhibition; shares compounds with T cruzi growth-1; T. cruzi beta-gal in NIH3T3, GalScreen luminescence, 90 h; inhibition, % at 8.35 µM; hit rate 72% among 5,600; AID 651739;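 active = mean replicate inhibition above about 95% and at least 55% of replicates individually reaching it, limit read from the data; inconclusive = only one of the two criteria is met; inactive = neither criterion is met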
# T cruzi growth-3 – inhibitors of T. cruzi proliferation; AID 651740; inhibition, % at 2.09 µM; shares compounds with T cruzi growth-1; hit rate 21% among 5,600; T. cruzi beta-gal in NIH3T3, GalScreen luminescence, 90 h;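 active = mean inhibition above about 95%, with at least 55% of replicates also reaching it, limit read from the data; inconclusive = meets just one of the two conditions; inactive = meets neither condition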;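 note: plate controls were neutral control median for no effect and positive control median for full effect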
# NIH3T3 tox – cytotoxicity in mouse NIH/3T3 fibroblasts; shares compounds with T cruzi growth-1; NIH/3T3 viability, CellTiter-Glo ATP luminescence, 90 h; cytotoxicity (signal decrease), % at 8.35 µM; hit rate 14% among 5,600;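 active = mean signal decrease across replicates above about 35% based on untreated-well scatter, with enough replicates individually passing, limit read from the data; inconclusive = no rule stated though some were filed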;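 note: 0% = median of neutral control wells and 100% = median of positive control wells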
# NIH3T3 tox 2 – NIH/3T3 (mouse) viability loss; shares compounds with T cruzi growth-1; NIH/3T3 viability, CellTiter-Glo ATP luminescence, 90 h; inhibition, % at 24.9 µM; hit rate 56% among 5,600; AID 651744;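 active = mean loss of cell viability signal at or above a set limit, and enough replicates individually reaching it; inconclusive = meets only the mean limit or only the replicate share; inactive = meets neither condition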;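 note: 0% = median of neutral control wells and 100% = median of positive control wells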
# Active calls of the source: *; ? = inconclusive; · = no result given; ! = repeats disagree. Compounds with a hit are over-represented: about 6.8% of the library has one in this group of screens.
SMILES,Pf Dd2 growth,C diff HTS,T cruzi growth-1,T cruzi growth-2,T cruzi growth-3,NIH3T3 tox,NIH3T3 tox 2
C[C@@H]1CCCCO[C@@H](CN(C)C(=O)NC2CCCCC2)[C@@H](C)CN([C@H](C)CO)C(=O)c2cc(NC(=O)c3ccccc3)ccc2O1,-28.3,-3.1,68.9,·,·,·,·
C[C@H]1CN([C@@H](C)CO)C(=O)c2cc(NC(=O)NC3CCCCC3)ccc2O[C@H]1CN(C)Cc1ccc(Cl)c(Cl)c1,1.6,1.8,93.7,·,·,·,·
C[C@H]1CCCCO[C@@H](CN(C)S(=O)(=O)c2ccccc2)[C@@H](C)CN([C@@H](C)CO)C(=O)c2cc(N(C)C)ccc2O1,-59.7,-5.7,106.9*,69.2,13.7,18.6,17.0
COc1ccc(NC(=O)Nc2ccc3c(c2)C(=O)N([C@H](C)CO)C[C@H](C)[C@@H](CN(C)CC2CCCCC2)OCCCC[C@H](C)O3)cc1,-71.2,0.2,95.7*,105.3*,111.6*,24.5,105.1*
C[C@@H]1CN([C@H](C)CO)C(=O)c2cc(NC(=O)C3CCCCC3)ccc2O[C@H]1CN(C)Cc1ccc(C(F)(F)F)cc1,19.2,2.3,53.1,·,·,·,·
C[C@H]1CN([C@@H](C)CO)C(=O)c2cc(NC(=O)Cc3ccccc3)ccc2O[C@H]1CN(C)Cc1ccc(C(=O)Nc2ccccc2N)cc1,-67.9,2.1,?,78.1,35.8,6.6,?
C[C@@H]1CN([C@H](C)CO)C(=O)c2cccc(NS(C)(=O)=O)c2O[C@@H]1CN(C)Cc1ccncc1,4.8,-1.3,39.5,·,·,·,·
O=C(C[C@@H]1C=C[C@H](NC(=O)CN2CCOCC2)[C@@H](CO)O1)NC1CCCCC1,14.0,3.7,-51.8,·,·,·,·
C[C@H](CO)N1C[C@H](C)[C@@H](CN(C)S(=O)(=O)c2ccc(Cl)cc2)Oc2c(NC(=O)c3cnccn3)cccc2C1=O,12.8,-2.9,-107.7,·,·,·,·
O=C(C1CCC1)N1CC2(C1)[C@@H](c1ccccc1)[C@@H](CO)N2Cc1nccs1,23.9,3.0,·,·,·,·,·
O=C(Nc1cccc(F)c1)N[C@H]1CC[C@H](CCNS(=O)(=O)c2cccc(Cl)c2)O[C@@H]1CO,-31.7,·,152.1*,63.1,15.2,-1.2,18.1
CC(C)C#Cc1ccc([C@@H]2[C@@H](CO)N(C(=O)C3CC3)[C@H]2C#N)cc1,3.7,-1.8,37.3,·,·,·,·
CC(C)NC(=O)N(C)C[C@H]1OCCCC[C@H](C)Oc2ccc(NC(=O)Nc3ccc(F)cc3)cc2C(=O)N([C@@H](C)CO)C[C@H]1C,-24.3,8.9,-12.6,·,·,·,·
O=C(NC[C@@H]1CC[C@@H]2[C@@H](CN2Cc2nccs2)O1)C1CCC1,16.4,1.5,·,·,·,·,·
C[C@@H]1CCCCO[C@@H](CN(C)Cc2ccc(C(=O)O)cc2)[C@H](C)CN([C@H](C)CO)C(=O)c2cc(NS(C)(=O)=O)ccc2O1,49.4,1.6,46.9,·,·,·,·
C[C@@H]1CN([C@@H](C)CO)S(=O)(=O)c2ccc(/C=C/c3ccccc3)cc2O[C@@H]1CN(C)Cc1cncnc1,-2.9,-11.3,108.1*,?,89.4,57.8*,70.0*
c1cc(-c2ccc(C3[C@@H]4CN(Cc5nccs5)C[C@H]3N4)cc2)ccn1 (stereo partly drawn),-74.0,4.9,·,·,·,·,·
COc1ccc(S(=O)(=O)N(C)C[C@@H]2Oc3c(NC(=O)Nc4ccc(F)cc4)cccc3C(=O)N([C@@H](C)CO)C[C@H]2C)cc1,-47.8,-7.8,9.9,·,·,·,·
N#C[C@@H]1[C@@H](c2ccc(C3=CCCCC3)cc2)[C@H](CO)N1C(=O)c1cccc(F)c1,14.6,22.9,100.3*,87.6,32.7,5.2,75.7*
CC=Cc1ccc2n(c1=O)C[C@@H]1[C@@H](CO)[C@H](C(=O)NCc3ccccn3)[C@H]2N1CCC (mixture of isomers),7.2,-1.2,53.8,·,·,·,·
C[C@@H]1CN([C@H](C)CO)C(=O)c2cccc(NC(=O)Nc3ccc(C(F)(F)F)cc3)c2O[C@@H]1CN(C)S(=O)(=O)c1ccc(Cl)cc1,-37.3,·,107.9*,102.8*,107.0*,34.0,104.6*
C[C@@H]1CN([C@H](C)CO)C(=O)c2cc(NS(=O)(=O)c3ccc(Cl)cc3)ccc2O[C@@H]1CN(C)S(C)(=O)=O,-2.0,0.0,5.7,·,·,·,·
C[C@@H]1CN([C@@H](C)CO)C(=O)c2cc(NC(=O)Cc3ccccc3)ccc2O[C@@H]1CN(C)C(=O)Nc1ccc(C(F)(F)F)cc1,-10.9,-7.6,-9.8,·,·,·,·
C[C@@H]1CN([C@@H](C)CO)C(=O)c2cc(NC(=O)C3CC3)ccc2O[C@@H]1CN(C)C(=O)Nc1ccc2c(c1)OCO2,14.8,2.0,-14.1,·,·,·,·
C[C@@H]1CN([C@H](C)CO)S(=O)(=O)c2ccc(C#Cc3ccccc3)cc2O[C@@H]1CN(C)CC1CC1,-60.3,3.9,94.0,·,·,·,·
SMILES,Pf Dd2 growth,C diff HTS,T cruzi growth-1,T cruzi growth-2,T cruzi growth-3,NIH3T3 tox,NIH3T3 tox 2
COc1cccc(S(=O)(=O)N(C)C[C@H]2Oc3ncc(C#CCC(C)C)cc3C(=O)N([C@H](C)CO)C[C@@H]2C)c1,-63.4,-0.2,101.9*,105.9*,78.8,11.1,59.9*
C[C@H]1CN([C@@H](C)CO)C(=O)c2c(c3ccccc3n2C)-c2ccccc2CO[C@H]1CN(C)Cc1ccc2c(c1)OCCN2C,-63.0,44.8,·,·,·,·,·
CC(C)C(=O)Nc1ccc2c(c1)C(=O)N(C)[C@@H]1CC[C@H](CC(=O)NCCCN(C)C)O[C@@H]1CO2,-72.4,-6.3,-36.7,·,·,·,·
COc1cccc(NC(=O)N(C)C[C@H]2Oc3cc(C#Cc4ccccc4)ccc3S(=O)(=O)N([C@H](C)CO)C[C@H]2C)c1,-73.7,12.0,85.1*,100.1*,113.8*,5.1,5.2
Cc1ccc(S(=O)(=O)N(C)C[C@@H]2OCCCC[C@H](C)Oc3ccc(N(C)C)cc3C(=O)N([C@H](C)CO)C[C@H]2C)cc1,?,-0.5,87.9,·,·,·,·
COc1ccccc1-c1cn(CC[C@H]2CC[C@@H](NC(=O)c3ccccc3F)[C@@H](CO)O2)nn1,-23.8,6.5,·,·,·,·,·
C[C@@H]1CN([C@H](C)CO)S(=O)(=O)c2ccc(Br)cc2O[C@H]1CN(C)C(=O)C1CCCCC1,-23.0,-3.2,100.3*!,33.9,-0.4,10.2,48.1*
Cc1ccccc1-c1ccc(C2[C@@H]3CN(C(=O)C4CCC4)C[C@H]2N3)cc1 (stereo partly drawn),12.2,-2.4,·,·,·,·,·
C[C@@H]1CCCCO[C@@H](CN(C)C(=O)Nc2ccccc2)[C@H](C)CN([C@H](C)CO)C(=O)c2cc(NC(=O)Nc3ccccc3)ccc2O1,-50.5,-2.4,98.8*,108.3*,60.1,1.9,2.7
C[C@@H]1CCCCO[C@@H](CN(C)Cc2ccc3c(c2)OCO3)[C@@H](C)CN([C@@H](C)CO)C(=O)c2cc(NC(=O)NC3CCCCC3)ccc2O1,·,14.5,·,·,·,·,·
CN(C)C(=O)[C@@H]1[C@@H](CO)[C@@H]2Cn3c(ccc(-c4ccccc4F)c3=O)[C@H]1N2C(=O)c1ccncc1,3.9,0.8,74.7,·,·,·,·
